Activity calls are given as the source filed them. Unless noted, the rule behind the calls is not given here.
What was measured:
[1] = anti-His antibody binders, primary screen, artefact control for SMM control protein annotation, biochemical, small-molecule microarray, 635 nm fluorescence (AID 1128); conditions: anti-His Alexa647 antibody binding, higher = more signal;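 note: score merges feature fluorescence with signal-to-noise for each printed compound spot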
[2] = system: Human papillomavirus type 1a E7 protein (residues 1-88); assay: HPV1a E7 small-molecule binders, primary screen, biochemical, small-molecule microarray, residues 1-88, 635 nm (AID 1129); conditions: small-molecule microarray binding, fluorescence 635 nm; higher = more signal
[3] = target: Focal adhesion kinase 1 (Homo sapiens) (UniProt Q05397); assay: small-molecule microarray binders of FAK, primary screen, biochemical, 635/667 nm fluorescence, BSA, DTT (AID 1130); conditions: PTK2 binding, 635 nm fluorescence, higher = more signal;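 note: composite of spot emission at 667 nm and signal to noise over triplicate slides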
Chain of Focal adhesion kinase 1 (Homo sapiens) (Q05397 whole entry, looked up): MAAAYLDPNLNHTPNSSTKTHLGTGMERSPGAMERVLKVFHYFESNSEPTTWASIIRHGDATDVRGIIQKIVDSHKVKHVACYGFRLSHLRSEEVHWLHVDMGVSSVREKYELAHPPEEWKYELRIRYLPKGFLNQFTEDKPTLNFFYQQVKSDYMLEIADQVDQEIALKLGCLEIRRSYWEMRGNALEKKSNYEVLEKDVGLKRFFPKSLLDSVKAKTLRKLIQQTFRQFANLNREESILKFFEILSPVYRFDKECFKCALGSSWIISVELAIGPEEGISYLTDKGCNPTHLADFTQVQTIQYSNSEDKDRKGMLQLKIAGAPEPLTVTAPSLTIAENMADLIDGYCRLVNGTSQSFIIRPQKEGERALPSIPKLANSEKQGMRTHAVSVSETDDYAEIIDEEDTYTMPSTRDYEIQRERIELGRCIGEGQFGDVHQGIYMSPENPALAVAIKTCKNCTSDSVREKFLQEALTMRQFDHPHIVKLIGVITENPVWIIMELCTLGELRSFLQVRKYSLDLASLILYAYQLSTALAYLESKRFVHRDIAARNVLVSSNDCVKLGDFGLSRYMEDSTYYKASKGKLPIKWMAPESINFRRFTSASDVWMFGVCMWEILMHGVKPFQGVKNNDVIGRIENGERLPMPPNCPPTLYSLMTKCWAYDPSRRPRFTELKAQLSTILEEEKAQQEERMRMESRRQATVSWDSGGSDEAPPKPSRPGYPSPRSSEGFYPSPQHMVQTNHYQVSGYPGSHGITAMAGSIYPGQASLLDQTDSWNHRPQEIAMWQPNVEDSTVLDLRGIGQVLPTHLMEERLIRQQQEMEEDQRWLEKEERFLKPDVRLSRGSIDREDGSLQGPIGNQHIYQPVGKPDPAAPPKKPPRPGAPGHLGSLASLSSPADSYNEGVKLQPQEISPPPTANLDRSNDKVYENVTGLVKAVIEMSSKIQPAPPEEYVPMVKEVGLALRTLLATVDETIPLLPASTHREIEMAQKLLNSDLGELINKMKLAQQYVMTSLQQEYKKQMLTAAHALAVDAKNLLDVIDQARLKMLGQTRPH

[4] = system: Fibrinogen (Alexa647-labelled); assay: fibrinogen binders on compound microarrays, profiling panel, artefact control for SMM control-protein annotation, biochemical, small-molecule microarray, 635/667 nm fluorescence (AID 1131); conditions: fibrinogen-A647 binding fluorescence, higher = more signal;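 note: z-score merges 667 nm fluorescence with per-spot signal-to-noise over triplicate slides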
[5] = target: Follistatin (Homo sapiens) (UniProt P19883); assay: follistatin binders on small-molecule microarrays, primary screen, biochemical, small-molecule microarray, 635/667 nm fluorescence (AID 1132); conditions: FST binding, 635 nm fluorescence, higher = more signal
Chain of Follistatin (Homo sapiens) (P19883 whole entry, looked up): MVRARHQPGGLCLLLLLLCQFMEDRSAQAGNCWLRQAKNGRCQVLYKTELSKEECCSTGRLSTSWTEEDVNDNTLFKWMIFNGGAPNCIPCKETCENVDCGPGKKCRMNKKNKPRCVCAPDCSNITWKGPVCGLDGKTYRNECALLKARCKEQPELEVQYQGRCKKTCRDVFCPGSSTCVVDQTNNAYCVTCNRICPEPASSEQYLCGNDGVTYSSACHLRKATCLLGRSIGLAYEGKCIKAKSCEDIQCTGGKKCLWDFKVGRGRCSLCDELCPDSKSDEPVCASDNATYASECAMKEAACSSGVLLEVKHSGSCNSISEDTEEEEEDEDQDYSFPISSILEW

[6] = target: Fibroblast growth factor 2 (Homo sapiens) (UniProt P09038); assay: FGF2 binders on small-molecule microarrays, primary screen, biochemical, small-molecule microarray, 635/667 nm fluorescence (AID 1133); conditions: small-molecule microarray binding, FGF2, fluorescence 635/667; higher = more signal
Chain of Fibroblast growth factor 2 (Homo sapiens) (P09038 whole entry, looked up): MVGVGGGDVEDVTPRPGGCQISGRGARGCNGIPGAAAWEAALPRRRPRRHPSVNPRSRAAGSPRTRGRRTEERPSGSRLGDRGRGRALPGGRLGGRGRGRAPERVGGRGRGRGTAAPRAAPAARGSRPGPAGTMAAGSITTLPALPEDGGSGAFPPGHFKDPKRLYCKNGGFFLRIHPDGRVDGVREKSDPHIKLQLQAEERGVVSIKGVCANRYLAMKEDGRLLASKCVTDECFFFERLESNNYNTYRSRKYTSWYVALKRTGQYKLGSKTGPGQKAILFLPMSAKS

[7] = mitochondrial membrane potential change in A549 cells, profiling panel, cell-based, JC-1 fluorescence, basal, 24 h, 100 nL (AID 1138); conditions: higher = more signal;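 note: A549 lung adenocarcinoma cells under basal conditions with no added stimulus; test concentration not given here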
Lefty1 = Lefty1 binders on small-molecule microarrays, primary screen, biochemical, small-molecule microarray, 635/667 nm fluorescence (AID 1139); conditions: small-molecule microarray binding, fluorescence 635/667; higher = more signal
[8] = system: wheat germ agglutinin (Triticum aestivum), Alexa647-labelled; assay: wheat germ agglutinin binders on compound microarrays, profiling panel, artefact control for SMM control-protein annotation, biochemical, small-molecule microarray, 635/667 nm fluorescence (AID 1140); conditions: WGA-A647 binding, 635 nm fluorescence, higher = more signal;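 note: score merges 667 nm feature emission with signal to noise over triplicate slides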
[9] = target: Luciferin 4-monooxygenase (Photinus pyralis) (UniProt P08659); assay: firefly luciferase enzyme inhibitors, primary screen, biochemical, luminescence, purified enzyme, 2006 set (AID 1141); conditions: SteadyGlo luminescence, 30 min, higher = more signal, called active from +8 up or from −8 down;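 note: cell-free assay with purified firefly luciferase at 100 ng per well in PBS; test concentration not given here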
Chain of Luciferin 4-monooxygenase (Photinus pyralis) (P08659 whole entry, looked up): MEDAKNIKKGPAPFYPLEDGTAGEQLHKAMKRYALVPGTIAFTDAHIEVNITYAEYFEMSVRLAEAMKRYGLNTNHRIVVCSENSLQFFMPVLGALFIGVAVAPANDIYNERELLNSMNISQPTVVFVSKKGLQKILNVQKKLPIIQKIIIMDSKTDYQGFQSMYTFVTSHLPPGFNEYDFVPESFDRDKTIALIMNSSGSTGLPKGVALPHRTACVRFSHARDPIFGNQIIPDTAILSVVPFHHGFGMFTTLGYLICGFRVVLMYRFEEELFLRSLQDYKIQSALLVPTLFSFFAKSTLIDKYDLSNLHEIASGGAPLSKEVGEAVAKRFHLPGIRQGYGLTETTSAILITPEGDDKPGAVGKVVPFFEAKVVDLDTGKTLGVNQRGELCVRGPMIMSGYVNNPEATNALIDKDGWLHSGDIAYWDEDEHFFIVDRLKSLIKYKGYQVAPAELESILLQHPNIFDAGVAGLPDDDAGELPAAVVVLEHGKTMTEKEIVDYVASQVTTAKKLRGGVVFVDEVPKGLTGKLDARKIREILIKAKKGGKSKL

[10] = system: Wnt5a (protein binding on small-molecule microarray); assay: Wnt5a binders on small-molecule microarray, primary screen, biophysical, 635/667 nm fluorescence (AID 1142); conditions: 635 nm fluorescence, higher = more signal;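 note: fluorescence read at 667 nm with signal to noise per printed feature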
[11] = cell viability in Huh7 cells, primary screen, cytotoxicity control for HCV replication inhibitor project, CellTiter-Glo luminescence, basal, 48 h (AID 1143); conditions: Huh7 HCV replicon, higher = more signal, called active from +8 up or from −8 down;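 note: Huh7 hepatoma cells carrying a hepatitis C replication reporter with no stimulus; test concentration not given here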
[12] = P. aeruginosa biofilm formation inhibitors, primary screen, PAO1 strain, BacTiter-Glo luminescence, LB-PBS (AID 1144); conditions: 12 h, higher = more signal
[13] = CREB reporter modulators without forskolin, primary screen, cell-based, PC12, CRE-LacZ reporter, unstimulated (AID 1145); conditions: no forskolin, luminescence, 4.5 h, higher = more signal, called active from +8 up or from −8 down
[14] = CREB reporter modulators under forskolin, primary screen, cell-based, PC12, CRE-LacZ reporter, forskolin-stimulated (AID 1146); conditions: luminescence, 4.5 h, higher = more signal, called active from +8 up or from −8 down;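 note: PC12 cells with 6xCRE LacZ reporter stimulated by forskolin 10 µM; beta-galactosidase reporter signal reflecting CREB driven transcription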
[15] = target: Streptavidin (Streptomyces avidinii) (UniProt P22629); assay: streptavidin binders on small-molecule microarray, primary screen, artefact control for SMM compound annotation, biophysical, 635/667 nm fluorescence (AID 1147); conditions: streptavidin binding, higher = more signal;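 note: signal reflects streptavidin binding to arrayed compounds as a control protein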
Chain of Streptavidin (Streptomyces avidinii) (P22629 whole entry, looked up): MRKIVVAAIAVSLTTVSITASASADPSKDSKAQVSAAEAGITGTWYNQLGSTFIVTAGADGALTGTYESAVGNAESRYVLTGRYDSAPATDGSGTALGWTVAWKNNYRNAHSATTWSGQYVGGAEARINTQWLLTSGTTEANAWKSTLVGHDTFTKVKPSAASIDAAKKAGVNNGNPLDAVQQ

[16] = small-molecule binders of probe aInhba, primary screen, biochemical, small-molecule microarray, 635/667 nm fluorescence (AID 1148); conditions: higher = more signal;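 note: score merges 667nm spot fluorescence with signal-to-noise for antibody binding to printed compounds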
Torsin-1A (Homo sapiens) [17] = target: Torsin-1A (Homo sapiens) (UniProt O14656); assay: torsin A binders from cell lysate, primary screen, small-molecule microarray, wild-type, 635/667 nm (AID 1149); conditions: COS7 hTOR1A-WT lysate, 635 nm fluorescence, higher = more signal
Chain of Torsin-1A (Homo sapiens) (O14656 whole entry, looked up): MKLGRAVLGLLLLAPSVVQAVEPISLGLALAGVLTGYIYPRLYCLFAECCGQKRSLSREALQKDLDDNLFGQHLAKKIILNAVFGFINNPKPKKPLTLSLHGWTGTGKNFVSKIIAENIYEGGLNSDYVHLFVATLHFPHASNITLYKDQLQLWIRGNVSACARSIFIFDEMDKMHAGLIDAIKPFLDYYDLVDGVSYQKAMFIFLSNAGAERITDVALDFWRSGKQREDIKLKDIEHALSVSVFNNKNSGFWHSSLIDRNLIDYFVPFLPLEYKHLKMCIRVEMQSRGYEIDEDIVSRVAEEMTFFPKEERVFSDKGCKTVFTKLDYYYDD

Torsin-1A (Homo sapiens) [18] = target: Torsin-1A (Homo sapiens) (UniProt O14656); assay: small-molecule binders of mutant TOR1A in lysate, primary screen, cell lysate, small-molecule microarray, COS7 lysate, 635/667 nm fluorescence (AID 1150); conditions: COS7 hTOR1A mutant lysate, 635 nm fluorescence, higher = more signal;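 note: score pools 667 nm emission and signal to noise measuring lysate protein binding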
[19] = system: Sonic hedgehog protein (Shh); assay: small-molecule binders of Shh protein, primary screen, biochemical, small-molecule microarray, 635/667 nm fluorescence (AID 1151); conditions: small-molecule microarray binding, 635 nm fluorescence; higher = more signal;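 note: Shh protein binding to compounds spotted on small-molecule microarray slides; score combines spot fluorescence intensity with signal-to-noise across triplicate slides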

Compound | composite z-score [1] | composite z-score [2] | composite z-score [3] | composite z-score [4] | composite z-score [5] | composite z-score [6] | z-score [7] | composite z-score (Lefty1) | composite z-score [8] | z-score [9] | composite z-score [10] | z-score [11] | z-score [12] | z-score [13] | z-score [14] | composite z-score [15] | composite z-score [16] | composite z-score (Torsin-1A (Homo sapiens) [17]) | composite z-score (Torsin-1A (Homo sapiens) [18]) | composite z-score [19]
C=CCOC(=O)[C@H]1[C@@H]2C(=O)O[C@@H](c3ccccc3)[C@@H](c3ccccc3)N2[C@@H](c2ccc(OCCOC(=O)[C@@H]3C[C@@H]4C(=O)N[C@@H](CCCC[N+](C)(C)C)C(=O)N4[C@@H]3c3ccc(O)cc3)cc2)[C@]12C(=O)Nc1ccccc12 | 1.46 | 1.2 | 0.877 | 0.583 | 1.26 | 1.51 | -0.849 | 1.18 | 0.494 | -2.95 (inactive) | 0.444 | -2.47 (inactive) | -1.19 (inactive) | -1.07 (inactive) | -1.48 (inactive) | -0.0862 | -0.0494 | 1.67 | 1.23 | 2.06
CN1C(=O)C2C=CC(C(O)c3ccc(I)cc3)N(N3CCCCC3)C2C1=O (stereo not given) | 1.09 | 1.21 | 0.578 | 0.924 | 1.24 | -0.148 | 0.158 | 0.459 | 1.2 | -1.05 (inactive) | 0.512 | -0.394 (inactive) | 0.175 (inactive) | 0.246 (inactive) | 0.818 (inactive) | 1.42 | 0.303 | 0.702 | 1.6 | 0.624
COc1ccc([Si](C)(C)[C@@H]2[C@@H](CC(=O)N3Cc4ccccc4C[C@H]3CO)O[C@]3(C(=O)N(C)c4c(Br)cc(C)cc43)[C@H]2C)cc1 | 0.333 | 1.13 | 0.341 | 0.76 | 1.35 | 1.65 | 0.595 | 1.56 | 1.03 | -0.178 (inactive) | 0.251 | -5.91 (inactive) | -1.41 (inactive) | 6.12 (inactive) | 0.0739 (inactive) | 0.813 | -0.0645 | 1.01 | 1.19 | 2.14
COC(=O)C=C(CC(O)c1cccc(Cl)c1)OC (stereo not given) | 1.14 | 1.15 | 0.0918 | 0.6 | -0.431 | -0.0579 | -0.252 | -0.492 | 1.04 | 0.699 (inactive) | 0.321 | -2.41 (inactive) | -0.179 (inactive) | -0.116 (inactive) | -0.809 (inactive) | 0.307 | 1.09 | 0.208 | 1.11 | -0.425
CN(C)C(=O)[C@@]1(Cc2ccccc2)N=C(c2ccc(OCCCO)cc2)O[C@H]1c1ccccc1N=[N+]=[N-] | 2.01 | 1.25 | 0.978 | 1.01 | 1.34 | 0.249 | -0.631 | 0.623 | 0.382 | -6.45 (inactive) | 0.762 | -4.47 (inactive) | -1.05 (inactive) | 0.115 (inactive) | -2.09 (inactive) | 1.5 | 0.086 | 0.697 | 0.505 | -0.346

Reference: PubChem BioAssay
